{
  "source": "PubChem BioAssay (NCI)",
  "note": "Compounds without any hit were thinned out: in the full panel of roughly 83,000, 20% have a hit.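 Interpretation: 100, growth as untreated; towards 0, rising growth inhibition; 0, no net growth; 0 to -100, cell death. Compounds scoring below 10 were considered active.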 The source made the active and inactive calls.",
  "data": [
    {"system": "SR leukemia", "assay": "NCI-60 one-dose screen, 48 h (100 = growth as untreated, 0 = no growth, -100 = all killed)", "conditions": "10 µM", "procedure": "Growth inhibition of the SR human tumor cell line is measured as a screen for anti-cancer activity. Cells are grown in 96 well plates and exposed to the test compound for 48 hours. Compounds are tested at a single concentration, which is 10^-5 M for most compounds. The reported endpoint is percent growth (GI% or GIPRCNT), where numbers from 0 - 100% represent growth inhibition, and numbers from -100% - 0 represent cell death. For example, a value of 40 represents 60% growth inhibition. A value of 0 means no net growth occurred over the course of the experiment. A value of -40 indicates 40% of cells at the beginning of the experiment died by the end of the experiment. A value of -100 means all cells are dead at the end of the experiment.\nNCI-60 Human Tumor Cell Lines Screen was performed using the standard one-dose NCI protocol, which is described in more detail at https://dtp.cancer.gov/discovery_development/nci-60/default.htm.\nCompounds with GIPRCNT values below 10 were considered active. Activity score was based on GIPRCNT using the following formula: […]\nScore is 0 for GIPRCNT values of 100 or above, 50 for GIPRCNT values of 0, and 100 for GIPRCNT values of -100.", "values": [
      {"smiles": "Cc1cc(Cc2cc(C)c(N)cc2N)c(N)cc1N", "growth": "55.2% (inactive)"},
      {"smiles": "CCCCCCCCOC(=O)c1ccccn1", "growth": "125% (inactive)"},
      {"smiles": "Cc1cc(=O)n(-c2ccc(F)cc2)[nH]1", "growth": "97.1% (inactive)"},
      {"smiles": "CCCC1(c2ccccc2)NC(=O)NC1=O", "note": "(stereo not given)", "growth": "126% (inactive)"},
      {"smiles": "Cc1c(C(=O)O)c(=O)n(-c2ccccc2)n1C", "growth": "123% (inactive)"},
      {"smiles": "COc1cc(C2NC(=O)C(C#N)=C(Nc3cccc(C)c3)S2)ccc1O", "note": "(stereo not given)", "growth": "107% (inactive)"},
      {"smiles": "Cc1cc2nc(CO)[nH]c2cc1C", "growth": "122% (inactive)"},
      {"smiles": "S=c1[nH]ccn1-c1ccccc1Cl", "growth": "101% (inactive)"},
      {"smiles": "O=C(NN=C1CCCCC1)C(=O)NN=C1CCCCC1", "growth": "83.7% (inactive)"},
      {"smiles": "Cc1nc2c(ccc3ccccc32)s1", "growth": "91.3% (inactive)"},
      {"smiles": "CCOC(=O)C1OC1c1ccccc1", "note": "(stereo not given)", "growth": "98.7% (inactive)"},
      {"smiles": "CN(C)c1ccc(C(c2ccc(O)cc2)c2ccc(N(C)C)cc2)cc1", "growth": "67.5% (inactive)"},
      {"smiles": "CCCC[P+](c1ccccc1)(c1ccccc1)c1ccccc1", "growth": "41.2% (inactive)"},
      {"smiles": "Cc1cc(C)cc(NCCC#N)c1", "growth": "107% (inactive)"},
      {"smiles": "CCN(CC)C(=O)/C=C(/C)c1ccccc1", "growth": "107% (inactive)"},
      {"smiles": "O=C(O)c1ccnc(Br)c1", "growth": "109% (inactive)"},
      {"smiles": "CC(=O)OC(C(=O)O)c1ccccc1", "note": "(stereo not given)", "growth": "104% (inactive)"},
      {"smiles": "CCC(C#N)(CC)c1ccccc1", "growth": "108% (inactive)"},
      {"smiles": "N#Cc1ccc(NC(=O)Nc2cccc(C#N)c2)cc1", "growth": "72.2% (inactive)"},
      {"smiles": "Cc1ccccc1C1N=C2Oc3ccccc3C=C2C(=O)N1", "note": "(stereo not given)", "growth": "45.2% (inactive)"},
      {"smiles": "CC1CCC2C(C)(C)C3CC12CC1OC13C", "note": "(stereo not given)", "growth": "117% (inactive)"},
      {"smiles": "CCOc1ccc(Br)cc1/C=N\\N=C\\c1cc(Br)ccc1OCC", "growth": "92.4% (inactive)"},
      {"smiles": "CCNCCCCNCCCCNCCCCNCCCCNCC", "growth": "68.5% (inactive)"},
      {"smiles": "Cc1cc(O)ccc1O", "growth": "104% (inactive)"},
      {"smiles": "O=c1cc(-c2ccccc2)[nH]c(=S)[nH]1", "growth": "91.9% (inactive)"},
      {"smiles": "CC(C)(N)COS(=O)(=O)O", "growth": "103% (inactive)"},
      {"smiles": "COc1ccccc1NC(=O)c1cc2cc(Br)ccc2cc1O", "growth": "-5.13% (active)"},
      {"smiles": "CCCCC1C(=O)N(c2ccccc2)N(c2ccccc2)C1=O", "growth": "103% (inactive)"},
      {"smiles": "O=c1cc(-c2ccccc2)oc2c1ccc1ccccc12", "growth": "67.3% (inactive)"},
      {"smiles": "O=C(O)CSCSCC(=O)O", "growth": "97.1% (inactive)"},
      {"smiles": "O=C1C=C(O)C(=O)C=C1O", "growth": "98.2% (inactive)"},
      {"smiles": "O=C(O)[C@@H]1[C@H]2C[C@H]3c4[nH]c5ccccc5c4CCN3C[C@@H]2CC[C@@H]1O", "growth": "115% (inactive)"},
      {"smiles": "O=[N+]([O-])c1ccc(N=Nc2ccc(O)c3ccccc23)cc1", "growth": "19.4% (inactive)"},
      {"smiles": "O=C(NCO)c1ccccc1", "growth": "98.3% (inactive)"},
      {"smiles": "COCCCC/C(=N\\OCCN)c1ccc(C(F)(F)F)cc1", "growth": "85.8% (inactive)"},
      {"smiles": "CC1(C)N=C(N)N=C(N)N1c1cccc(Br)c1", "growth": "49.4% (inactive)"},
      {"smiles": "COCCOC(=O)c1ccc(C(C)C)cc1", "growth": "95.7% (inactive)"},
      {"smiles": "CC(=O)OCCC(C)CCC=C(C)C", "note": "(stereo not given)", "growth": "108% (inactive)"},
      {"smiles": "COC(=O)/C=C1\\Sc2cc(F)ccc2NC1=O", "growth": "95.5% (inactive)"},
      {"smiles": "CNc1nc(NC)c2cn[nH]c2n1", "growth": "96.7% (inactive)"}
    ]}
  ]
}
